The entries come from a sample that favours hits as a whole.
EZH2 inh – EZH2/PRC2 methyltransferase inhibitors, primary screen, biochemical, DELFIA time-resolved fluorescence, single point | PRC2 H3K27 methylation, DELFIA TRF, 1 h | 0.35% of 57,000 active | inhibition, % at 12.5 µM | Histone-lysine N-methyltransferase EZH2 (Homo sapiens), Q15910;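 active means mean inhibition of replicates at least 50% and every single replicate also reaching 50%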;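 further: dimethyl H3K27 on biotinylated H3 21-44 peptide detected by antibody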
Target sequence (Q15910 whole entry, looked up): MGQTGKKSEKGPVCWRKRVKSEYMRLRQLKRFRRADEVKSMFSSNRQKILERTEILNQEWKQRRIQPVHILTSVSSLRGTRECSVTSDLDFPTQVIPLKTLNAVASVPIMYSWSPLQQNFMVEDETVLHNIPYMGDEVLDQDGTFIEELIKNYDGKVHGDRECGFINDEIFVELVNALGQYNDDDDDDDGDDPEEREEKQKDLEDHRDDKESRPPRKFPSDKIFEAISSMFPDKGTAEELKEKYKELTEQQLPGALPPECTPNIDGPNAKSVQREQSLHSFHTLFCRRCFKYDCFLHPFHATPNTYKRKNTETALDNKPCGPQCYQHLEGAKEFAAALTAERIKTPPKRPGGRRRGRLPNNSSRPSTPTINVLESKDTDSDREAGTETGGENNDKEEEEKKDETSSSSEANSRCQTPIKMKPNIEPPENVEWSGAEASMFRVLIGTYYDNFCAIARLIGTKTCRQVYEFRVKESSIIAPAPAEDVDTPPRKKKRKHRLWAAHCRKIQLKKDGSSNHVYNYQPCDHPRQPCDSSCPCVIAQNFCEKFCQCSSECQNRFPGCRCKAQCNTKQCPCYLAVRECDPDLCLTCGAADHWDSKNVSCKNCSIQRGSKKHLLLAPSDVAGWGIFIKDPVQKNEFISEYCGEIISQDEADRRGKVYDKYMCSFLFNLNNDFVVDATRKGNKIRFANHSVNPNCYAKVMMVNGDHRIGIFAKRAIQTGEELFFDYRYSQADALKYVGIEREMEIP
Large screens that a line does not name were inactive.

COC(=O)C(CC#Cc1ccc2c(c1)[C@]1(C(=O)N2)[C@H](c2ccccc2OCCO)N2[C@H](c3ccccc3)[C@H](c3ccccc3)OC(=O)[C@H]2[C@@H]1C(=O)O)C(=O)OC	EZH2 inh 69.2
Cc1ccc2c(CC(=O)Nc3cccc([N+](=O)[O-])c3)coc2c1C	EZH2 inh 50.8
N#Cc1c(N)nc(SCC(=O)c2ccc(Cl)cc2)c(C#N)c1-c1ccco1	none
O=C(CC1c2ccccc2Oc2ccccc21)NCCOc1ccccc1Cl	none
COc1c2ccoc2cc2oc(=O)ccc12	EZH2 inh 51.7
O=C(CSc1n[nH]c(-c2ccc(Cl)cc2Cl)n1)Nc1cccc(Cl)c1Cl	none
CNC(=O)c1cc(Oc2ccc(NC(=O)Nc3ccc(Cl)c(C(F)(F)F)c3)cc2)ccn1	EZH2 inh 57.5
COC(=O)c1nnn(CC(=O)N(Cc2ccccc2)c2ccc(Br)cc2)c1C(=O)OC	none
O=[N+]([O-])c1cccc(S(=O)(=O)NCCOc2cccc(Cl)c2Cl)c1	none
O=C1CC(c2ccccc2)N=C(SCC(=O)Nc2ccc3ccccc3c2)N1 (stereo not drawn)	none
O=C1O[C@H](c2ccccc2)[C@H](c2ccccc2)N2[C@H]1[C@@H](C(=O)O)[C@]1(C(=O)Nc3ccc(C#CCCO)cc31)[C@H]2c1ccccc1OCCO	none
O=C(NO)c1ccc(C(=O)N/N=C/c2ccc(Br)s2)cc1	none
COc1ccc(C#Cc2ccc3c(c2)[C@]2(C(=O)N3)[C@H](C(=O)O)[C@H]3C(=O)O[C@H](c4ccccc4)[C@H](c4ccccc4)N3[C@@H]2c2ccccc2OCCO)cc1	EZH2 inh 75.1
Cc1cc(C)c(S(=O)(=O)N(C)CC(=O)Nc2cccc([N+](=O)[O-])c2)c(C)c1	none
CCOc1cc(/C=N/NC(=O)c2ccc(C(=O)NO)cc2)ccc1O	none
COc1ccc(C)cc1NC(=O)CN1C(=O)c2cccc3cccc1c23	none
CCOc1cc(OCC)cc(C(=O)N[C@@H](Cc2ccc(-n3cc(COc4ccccc4/C=C(C)/C=C/C(=O)NO)nn3)cc2)C(=O)OC)c1	none
CC(C)c1onc(-c2c(Cl)cccc2Cl)c1COc1ccc(/C=C/c2cccc(C(=O)O)c2)c(Cl)c1	EZH2 inh 73.4
Cc1cc(C)nc(SCC(=O)Nc2ccc(C(=O)O)cc2)n1	none
COc1ccc(NC(=O)CN2C(=O)c3cccc4cccc2c34)cc1OC	none
CC(Sc1ncnc2sc3c(c12)CCCC3)C(=O)Nc1ccc(Br)cc1 (stereo not drawn)	none
COc1ccc2c(=O)ccoc2c1	none
CCN(CC(=O)Nc1cccc(C(F)(F)F)c1)S(=O)(=O)c1ccc(C)cc1	none
COC(=O)C1=CO[C@@H](O[C@@H]2O[C@H](CO)[C@@H](O)[C@H](O)[C@H]2O)[C@H]2[C@@H]1[C@H](OC(=O)/C=C/c1ccc(O)cc1)C[C@]2(C)OC(C)=O	none
COc1ccc(/C=N\NC(=O)c2ccccc2O)c(O)c1	none
O=C(CCCCC(=O)N/N=C\c1ccc2c(c1)Cc1ccccc1-2)NO	none
COc1ccc(-n2c(SCC(N)=O)nnc2-c2cccs2)cc1	none
C=CCOc1ccccc1/C=N/NC(=O)c1ccccn1	none
O=C(CSc1nnnn1-c1ccccc1Cl)Nc1ccc(Br)cc1	none
COC(=O)C(CC#Cc1ccc2c(c1)[C@]1(C(=O)N2)[C@H](C(=O)O)[C@H]2C(=O)O[C@H](c3ccccc3)[C@H](c3ccccc3)N2[C@@H]1c1ccc(OCCO)cc1)C(=O)OC	none
O=[N+]([O-])c1cccc(S(=O)(=O)NCCOc2cccc3cccnc23)c1	none
COc1ccc(NC(=O)COc2ccccc2Cl)c([N+](=O)[O-])c1	none
CC(=O)Nc1ccc(NC(=O)CN(c2ccc(Cl)c(C(F)(F)F)c2)S(C)(=O)=O)cc1	none
O=C(CSc1n[nH]c(-c2ccc(Cl)cc2Cl)n1)Nc1ccccc1F	none
Cc1nn(Cc2ccc(F)cc2)c(C)c1NC(=O)C1CC(c2c(F)cccc2Cl)=NO1 (stereo not drawn)	none
Cc1ccc(NC(=O)c2[nH]c3c(c2C)C(=O)CC(c2ccc(C(C)(C)C)cc2)C3)cc1C (stereo not drawn)	none
O=C1c2cccc3cccc(c23)N1Cc1ccc(F)cc1Cl	EZH2 inh 59.8
COC(=O)C1=CO[C@@H](O[C@@H]2O[C@H](CO)[C@@H](O)[C@H](O)[C@H]2O)[C@@H]2[C@@](C)(O)[C@@H](OC(=O)/C=C/c3ccc(OC)c(O)c3)C[C@]12O	EZH2 inh 52.5
COC(=O)C1=CO[C@@H](O[C@@H]2O[C@H](CO)[C@@H](O)[C@H](O)[C@H]2O)C2C1CCC2(C)O (stereo partly drawn)	none
COC(=O)C(CC#Cc1ccc2c(c1)[C@]1(C(=O)N2)[C@H](C(=O)N2CCCCCCC2)[C@H]2C(=O)O[C@H](c3ccccc3)[C@H](c3ccccc3)N2[C@@H]1c1ccccc1OCCO)C(=O)OC	none
C=CCSc1nccc(-c2sc3ccc(Cl)cc3c2C)n1	none
N#Cc1c(NC(=O)CSc2n[nH]c(-c3ccc(Cl)cc3Cl)n2)sc2c1CCCC2	EZH2 inh 52.2
COc1ccc(C#Cc2ccc3c(c2)[C@]2(C(=O)N3)[C@H](c3ccccc3OCCO)N3[C@H](c4ccccc4)[C@H](c4ccccc4)OC(=O)[C@H]3[C@@H]2C(N)=O)cc1	none
CC(C)OC(=O)C(C)Sc1ncnc2scc(-c3ccc(Br)cc3)c12 (stereo not drawn)	none
N#CC1=C(SCC(=O)Nc2ccccc2C(=O)c2ccccc2)NC(=O)CC1c1ccccc1F (stereo not drawn)	none
O=C(N/N=C/c1ccc(-c2ccccc2)cc1)c1ccccn1	none
CC(C)(C)c1cn2c3ccccc3nc2n1CCCN1CCCCC1	none
COc1ccc(C(=O)CC2(O)C(=O)N(Cc3ccccc3)c3ccc(Br)cc32)cc1[N+](=O)[O-] (stereo not drawn)	none
Cc1ccc2c(CC(=O)NCc3ccco3)coc2c1C	none
Cc1ccc(S(=O)(=O)Nc2ccccc2-c2nc3ccccc3c(=O)o2)cc1	none
Cc1ccc(C(=O)CSc2nnc(-c3cccc(F)c3)n2-c2ccccc2)c(C)c1	none
O=[N+]([O-])c1cccc(S(=O)(=O)NCCOc2ccccc2-c2ccccc2)c1	EZH2 inh 52.7
CC(C)(O)C(O)COc1c2ccoc2cc2oc(=O)ccc12 (stereo not drawn)	none
CS(=O)(=O)N(CC(=O)Nc1ccc(Cl)c(C(F)(F)F)c1)c1cccc(C(F)(F)F)c1	none
